# Reference: PubChem BioAssay (EPA / NIEHS)
# Where “and” joins values, the source holds several entries; their conditions need not be identical. Equal values may be shown once. More than one record can exist for a structure, and the calls need not agree. Calls of active or inactive are those of the source. The calls were made as follows: active = hit-call score of the fitted dose curve at least 0.9, where 1 is the maximum; inconclusive = response in the unintended direction; inactive = score below 0.9.
# Assay: Tanguay_ZF_120hpf_MORT_legacy: (Legacy) Oregon State University Tanguay Lab 120 Hour Post-fertilization zebrafish Assay for Mortality (AID 2283633)
# Method: Tanguay_ZF_120hpf_legacy is a whole embryo, multiplexed endpoint assay using zebrafish larvae exposed for 120 hours post fertilization on a 96-well plate.Tanguay_ZF_120hpf_MORT_legacy is one of one assay component(s) measured or calculated from the Tanguay_ZF_120hpf_legacy assay. It is designed to make measurements of embryonic mortality as detected with brightfield microscopy of developing zebrafish embryos.Data from the assay component Tanguay_ZF_120hpf_MORT_legacy was analyzed into 1 assay endpoints. This assay endpoint, Tanguay_ZF_120hpf_MORT_legacy, was analyzed in the positive analysis fitting direction relative to DMSO as the negative control and baseline of activity. Using a type of viability reporter, gain-of-signal activity can be used to understand changes in developmentals as they relate to the whole embryo. To generalize the intended target to other relatable targets, this assay endpoint is annotated to the embryonic mortality intended target family, where the subfamily is embryonic mortality.
# Zebrafish husbandry: Tropical 5D wild-type adult zebrafish were housed in at an approximate density of 1000 per 100 gallon tank at the Sinnhuber Aquatic Research Laboratory, Oregon State University, Corvallis, OR. Each tank was kept at standard laboratory conditions of 28C on a 14-h light/10-h dark photoperiod in fish water consisting of reverse osmosis water supplemented with a commercially available salt (Instant Ocean). Spawning funnels were placed into the tanks the night prior, and embryos were collected and staged. To increase bioavailability, the chorion was enzymatically removed using pronase (63.6mg/ml, >/= 3.5U/mg, Sigma-Aldrich: P5147) at 4 hours post fertilization (hpf) using a custom automated dechorionator.Chemical exposures: Six hpf dechorionated embryos were placed 1 embryo per well in a 96-well plate prefilled with 90 ul of EM using automated embryo placement systems (AEPS). Ten microliters of each row of dilution plate 2 was added to 2 exposure plates. The final DMSO concentration used was 0.64% (vol/vol). Thirty-two embryos were also exposed to 5uM trimethyltin chloride (positive control). Plates were sealed to prevent evaporation and foil covered to reduce light exposure and kept in a 28C incubator. Embryos were statically exposed until 120 hpf. At 24 hpf, embryos were assessed for photomotor response using a custom photomotor response analysis tool (PRAT) and for developmental toxicity endpoints (MO24: mortality at 24 hpf, DP: developmental progression, SM: spontaneous movement, and NC: notochord distortion). At 120 hpf, locomotor activity was measured using Viewpoint Zebralab and assessed for 18 endpoints. Zebrafish acquisition and analysis program (ZAAP), a custom program designed to inventory, acquire, and manage zebrafish data, was used to collect developmental endpoints as either present or absent (i.e., binary responses were recorded). If mortality occurred for an embryo (at either 24 or 120 hpf), the non-mortality endpoints were not measured.
SMILES,outcome,AC50
C=CC1(C)OC(=O)N(c2cc(Cl)cc(Cl)c2)C1=O (stereo not given),inactive,–
CN(C)C(=S)SSC(=S)N(C)C,inactive,–
N#Cc1nn(-c2c(Cl)cc(C(F)(F)F)cc2Cl)c(N)c1S(=O)C(F)(F)F (stereo not given),inactive,–
CCCCC(CC)COC(=O)c1ccccc1C(=O)OCC(CC)CCCC (stereo not given),inactive,–
CCCC1COC(Cn2cncn2)(c2ccc(Cl)cc2Cl)O1 (stereo not given),inactive,–
COC(=O)C(C)Oc1ccc(Oc2ccc(Cl)cc2Cl)cc1 (stereo not given),inactive,–
Fc1ccc(Oc2ccnc3cc(Cl)cc(Cl)c23)cc1,inactive,–
CCOC(=O)CC(SP(=S)(OC)OC)C(=O)OCC (stereo not given),inactive,–
CNC(=O)ON=CC(C)(C)SC,inactive,–
COC(=O)C=C(C)OP(=O)(OC)OC,inactive,–
CCCN(CCC)c1c([N+](=O)[O-])cc(S(N)(=O)=O)cc1[N+](=O)[O-],inactive,–
CCOc1cc(Oc2ccc(C(F)(F)F)cc2Cl)ccc1[N+](=O)[O-],inactive,–
COc1ccc(C(c2ccc(OC)cc2)C(Cl)(Cl)Cl)cc1,inactive,–
CCc1nn(C)c(C(=O)NCc2ccc(C(C)(C)C)cc2)c1Cl,inactive,–
COP(=S)(OC)Oc1nc(Cl)c(Cl)cc1Cl,inactive,–
Cc1cc(Cl)ccc1OCC(=O)O,inactive,–
CO/C=C(/C(=O)OC)c1ccccc1Oc1cc(Oc2ccccc2C#N)ncn1,inactive,7.48 µM (active) and 1.44 µM (active)
CC(C)(C)c1ccc(CSc2cnn(C(C)(C)C)c(=O)c2Cl)cc1,–,25.1 µM (active)
CS/C(C)=N/OC(=O)N(C)SN(C)C(=O)O/N=C(\C)SC,inactive,–
COc1nc(NC(C)C)nc(NC(C)C)n1,inactive,–

SMILES,outcome,AC50
CC(Oc1ccc(Cl)cc1Cl)C(=O)O (stereo not given),inactive,–
CC1COC(Cn2cncn2)(c2ccc(Oc3ccc(Cl)cc3)cc2Cl)O1 (stereo not given),inactive,–
C=CCC1=C(C)[C@@H](OC(=O)[C@@H]2[C@@H](C=C(C)C)C2(C)C)CC1=O,inactive,–
CCON=C(CC)C1=C(O)CC(c2c(C)cc(C)cc2C)CC1=O (stereo not given),inactive,–
COc1cnc(OC)n2nc(NS(=O)(=O)c3c(OCC(F)F)cccc3C(F)(F)F)nc12,inactive,–
CC(C)Oc1cc(-n2nc(C(C)(C)C)oc2=O)c(Cl)cc1Cl,inactive,–
COC(=O)N(OC)c1ccccc1COc1ccn(-c2ccc(Cl)cc2)n1,–,0.367 µM (active)
OC(c1ccc(Cl)cc1)(c1cncnc1)c1ccccc1Cl (stereo not given),inactive,–
C=CCC1=C(C)C(OC(=O)C2C(C=C(C)C)C2(C)C)CC1=O (stereo not given),inactive,–
CNC(=S)S,inactive,–
CCNc1nc(Cl)nc(NCC)n1,inactive,–
C#CCOS(=O)OC1CCCCC1Oc1ccc(C(C)(C)C)cc1 (stereo not given),inactive,–
COC(=O)c1ccccc1C(=O)OC,inactive,–
O=C(Nc1ccccc1)Nc1ccnc(Cl)c1,inactive,–
Cc1ccc(-c2c(Cl)nc(C#N)n2S(=O)(=O)N(C)C)cc1,–,1.55 µM (active)
O=C(O)COc1nc(Cl)c(Cl)cc1Cl,inactive,–
CCOP(=S)(OCC)SCn1c(=O)oc2cc(Cl)ccc21,inactive,–
CON(C)C(=O)Nc1ccc(Cl)c(Cl)c1,inactive,–
CC1=C(C(=O)Nc2ccccc2)SCCO1,–,40.4 µM (active)
